PubChem BioAssay (NCATS)
Results filed as inconclusive are left out. Calls come from the whole dose curve; as a rule, active = well fitted curve in either direction with a large enough effect (not every such curve was filed as active); inconclusive = small, poorly fitted or top-dose-only effect, or another doubt; inactive = flat fitted curve, though single readings scatter.

experiment: AP1 Signaling Pathway (AID 357); conditions: ME-180 (cervical carcinoma) AP-1-bla reporter, EGF-induced, beta-lactamase ratio, 5 h; at 17.2 µM (top of the series) unless noted;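 note: ME-180 reporter cells stimulated with EGF at its EC50 level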
Excerpt: NCGC Assay Overview: Activator protein-1 (AP-1), a transcription factor, plays an important role in tumor genesis by regulating genes involved in cell proliferation, differentiation, apoptosis, and angiogenesis. AP-1 activity is induced by a complex network of signaling pathways that involves extracellular signals, such as growth factors. The AP-1 protein complex formed from c-Fos and c-Jun binding to the AP-1 response element results in transcriptional activation of genes containing such elements within their promoter. Low molecular weight molecules have been discovered and developed to modulate various components of these signaling pathways, for example, MAP kinase inhibitors. However, many points of pathway modulation remain untested due to the lack of chemical probes making this signaling locus of general interest. Using a beta-lactamase reporter-gene under control of the AP-1 response element, a cell-based assay [CellSensor(TM) AP-1-bla ME-180 developed by Invitrogen Corp.] was used to measure EGF-induced signaling. Library compounds were measured for their ability to modulate positively or negatively the action of EC50 EGF on reporter gene activity. Compounds were screened in a titration series in 1536-well format. Positive and negative modulators were identified based on the AC50 values derived from the screening data.
NCGC Assay Protocol Summary: 2500 cells/5uL in Opti-MEM medium containing 0.5% dialyzed FBS, 0.1 mM NEAA, 1 mM sodium pyruvate and 10 mM HEPES was dispensed into 1536-well plates and cells were cultured at 37 degrees Celsius overnight. […] After centrifugation at 1000 rpm for 2 seconds the plates were incubated at 37 degrees Celsius for 5 hours. 1 uL of CCF4-dye mixture was added to each well. After incubated at room temperature for 2.5 hours the plates were measured on an EnVision plate reader at Excitation 405nm, Emission1=460nm and Emission 2=530nm. The %Activity was determined from the ratio of 460nm/530nm.
% is set by controls: 0 for no effect and ±100 for the full control effect.

Activity change, negative = inhibition, inactive:
Cc1csc2nc(CSc3nc4ccccc4o3)cn12 -11.6%, N#Cc1c(NCCN)nc(NCc2ccccc2)c2c1CCN(Cc1ccccc1)C2 0.0828%, Nc1ccc2cn[nH]c2c1 4.71%, COc1ccc(OC)c(C2C(C(=O)c3ccco3)=C(O)C(=O)N2CCCN2CCOCC2)c1 (stereo not given) 11.5%, CC1(C)Cc2c(c(-c3ccccc3)[nH]c(=O)c2C#N)CS1 -0.182%, c1ccc(OCc2nn3c(-c4ccccn4)nnc3s2)cc1 -1.82%, Clc1ccc(-n2ncc3c(NCCCn4ccnc4)ncnc32)cc1 -4.22%, C=CCn1c(SCC#N)nc2c(c1=O)C(C)(C)Cc1ccccc1-2 -2.85%, CCN1CCc2c(C#N)c(N3CCOCC3)nc(NCCO)c2C1 0.329%, O=C(NCCCN1CCOCC1)C1(c2ccccc2)CCOCC1 3.71%, Nc1ccc2oc(-c3ccccc3Cl)nc2c1 -0.869%, Cn1c(=O)c2c(nc(NCc3ccco3)n2Cc2ccccc2Cl)n(C)c1=O 16.7%, C=CCn1c(SCC(=O)c2ccccc2)nnc1-c1ccc2c(c1)OCO2 -7.81%, C=CCNc1nc(N2CCOCC2)c(C#N)c2c1CN(C)CC2 4.63%, CC(=O)C1=C(O)C(=O)N(Cc2cccnc2)C1c1ccccc1Cl (stereo not given) 3.06%, CC(C)Oc1ccc(/C(O)=C2/C(=O)C(=O)N(CCN3CCOCC3)C2c2ccccc2)cc1 (stereo not given) -9.89%, CCOC(=O)/C=c1\s/c(=C(\C#N)C(=O)OCC)n(-c2ccccc2)c1=O 2.08%, CCC(=NC(CC)CO)C1=C(O)CC(C)(C)CC1=O (stereo not given) 16.1%, CCCN(CCC)C(=O)CC(c1ccc(F)cc1)c1ccco1 (stereo not given) 13%, COc1ccccc1N1CCN(CCCCOc2ccc(F)cc2)CC1 18.8%, O=C1NC(c2cccs2)Nc2ccccc21 (stereo not given) -27%, COc1ccc(C2NC3=C(CCC3)C3(C#N)C(OC)(OC)N=C(N)C23C#N)cc1 (stereo not given) -8.29%, CCOC(=O)NC(Nc1sc2c(c1C(N)=O)CCCC2)(C(=O)OCC)C(F)(F)F (stereo not given) -6.03%, O=C1CC(c2ccccc2)n2nc(NS(=O)(=O)c3ccccc3)nc2N1 (stereo not given) 22.4%, CCCCCc1ccc(-c2ccc(=O)[nH]n2)cc1 7.59%, Cc1ccc(OCc2nnc(NC(=O)c3ccco3)s2)c(C)c1 -4.34%, COc1ccc(-c2oc3ncn4nc(COc5ccccc5)nc4c3c2-c2ccc(OC)cc2)cc1 -11.5%, N#CC1=C2SCC(O)(c3ccccc3)N2C(=O)CC1c1ccccc1 (stereo not given) -17.2%, Cc1cc(=O)n2[nH]cnc2n1 14.3%, CSc1ccccc1NC(=O)c1c(Br)cnn1C -8.39%, Clc1ccc(-c2nn3c(-c4cccc(Cl)c4)nnc3s2)cc1 10.2%, COC(=O)c1ccc(CN(C(C)=O)c2ccccc2)o1 10.5%, C=CCOC(=O)C1=C(C)NC(SCC(=O)N(CC)CC)=C(C#N)C1c1ccco1 (stereo not given) -27.3%, O=C(NC1(C(F)(F)F)C(=O)Nc2c1c(=O)[nH]c(=O)n2Cc1ccco1)C1CCCCC1 (stereo not given) -8.35%, CCOc1ccc(CCNC(=O)C(O)c2ccccc2)cc1 (stereo not given) 13%, CCCOc1ccccc1C(=O)NCCCC(=O)O -0.71%, c1ccc(-c2nc(NCC3CCCO3)c3ccccc3n2)nc1 (stereo not given) -1.55%, CC1(C)CC(=O)C(C=NCCN2CCN(C(=O)C34CC5CC(CC(C5)C3)C4)CC2)=C(O)C1 -9.89%, C=CCc1cccc(/C=N/n2cnnc2)c1O -1.43%, CC(O)(C#CCN1CCOCC1)c1ccccc1 (stereo not given) -0.153%
